Among the data in PubChem BioAssay (NCI) are growth values, retold here.

Compounds without any hit were thinned out: in the full panel of roughly 83,000, 20% have a hit.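 Step 1: grow cells in 96-well plates. Step 2: add test compound at a single concentration. Step 3: incubate 48 h. Step 4: record percent growth.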 The source made the active and inactive calls. How the source made its calls: active means growth percent below 10; inactive means the rest.

The subject of this assay is SN12C renal. Nature of the assay: NCI-60 one-dose screen, 48 h (100 = growth as untreated, 0 = no growth, -100 = all killed). To be noted: 10 µM unless noted.
Consider `O=C(O)c1nn(-c2ccc(Cl)cc2)nc1N1CCCC1`, for which the growth is 101% (inactive).

In the case of `COCCNC(=O)Cc1cc(-c2ccc(Cl)cc2)n(-c2ccccc2)c1C`, the growth was 87.6% (inactive).

Turning to `O=C(Nc1ccc(Oc2cccc(F)c2)c(Cl)c1)c1cnccn1`, the growth was 45.6% (inactive).

For `CC(=O)[C@H]1CC[C@]2(C)[C@@H]1CC[C@@H]1[C@@]3(C)C/C(=C/c4cccnc4)C(=O)C(C)(C)[C@@H]3CC[C@]12C`, the growth was 75.6% (inactive).

For the molecule `C=C(C)Cn1c(SCC(=O)c2cccs2)nc2sc3c(c2c1=O)CCCC3`, the growth was 64.5% (inactive).

`Cc1ccc(C(=O)Nc2ccc(CN3CCN(C)CC3)c(C(F)(F)F)c2)cc1C#Cc1cnc(N)c2ccccc12`: the growth was 11.3% (inactive).

With `COc1cc(C2CC(c3cccc(Nc4ccncc4)c3)=Nc3c(N)ncnc3N2)cc(OC)c1OC` (stereo not given), the growth was 93.9% (inactive).

In the case of `CO[C@]12C=C/C(=C(/C(=O)OCc3cccnc3)C(=O)CCCCCCCC[C@]3(OC)C=C/C(=C(/C(=O)OCc4cccnc4)C(=O)CCCCCCCC1)O3)O2`, the growth was -46.1% (active).

On to `CCOC(=O)CSc1nc2sc3c(c2c(=O)n1-c1ccccc1)CCCCC3`, for which the growth was 95.1% (inactive).

`CN1CCN(Cc2ccc(NC(=O)c3cncc(C#Cc4cnc(N)c5ccc(C#N)cc45)c3)cc2C(F)(F)F)CC1`: the growth is -81.1% (active).

With `CCOC(=O)C1=C(c2ccccc2)N=C2SC=C(c3cccc([N+](=O)[O-])c3)N2C1c1ccc(O)cc1` (stereo not given), the growth was 96% (inactive).

For `CCn1c2ccccc2c2cc(C(O)c3cccc4ncccc34)ccc21` (stereo not given), the growth was 27.6% (inactive).

In the case of `Cc1c(Cl)cccc1NC(=O)c1sc2nc3c(cc2c1N)CCCC3`, the growth was 41.2% (inactive).

With `O=C(/C=C/c1ccco1)Nc1ncc(Cc2ccc(F)cc2)s1`, the growth was 28.5% (inactive).

`COc1nc2ccccc2cc1/C=[N+](\[O-])c1ccccc1`: the growth is 59.1% (inactive).

As for `COc1ccc(-c2ccc(-c3ccc(C(=N)N)o3)o2)cc1`, the growth is -23.9% (active).

In the case of `C=C(C[n+]1ccccc1)[C@@H]1CC[C@]2(C(=O)OC)CC[C@]3(C)[C@H](CC[C@@H]4[C@@]5(C)CCC(=O)C(C)(C)[C@@H]5CC[C@]43C)[C@@H]12`, the growth was 87.8% (inactive).

`COc1cccc(C(=O)Nc2cccc(NC(=O)c3ccccn3)c2)c1`: the growth is 98.8% (inactive).

On to `N#CC1=C(N)Oc2c(ccc3cccnc23)C1c1ccccc1` (stereo not given), for which the growth is 49.5% (inactive).

In the case of `COc1ccc(C2=NN(C=O)C(c3ccc(Oc4nc5c(c(=O)n(C)c(=O)n5C)n4C)c(OC)c3)C2)cc1` (stereo not given), the growth is 53.8% (inactive).

With `CCCS(=O)(=O)Nc1cccc(Nc2ncnc3cc(NC(=O)CCl)ccc23)c1Cl`, the growth was -76% (active).

In the case of `Cn1cc(-c2csc(-c3cn(C)c4ccc(F)cc34)n2)c2cnccc21`, the growth is -29.9% (active).

`C=C(C)[C@@H]1CC[C@]2(C(=O)NC(C)=O)CC[C@]3(C)[C@H](CC[C@@H]4[C@@]5(C)CCCNC(C)(C)[C@@H]5CC[C@]43C)[C@@H]12`: the growth was 22.2% (inactive).

With `COc1cccc(CNc2nnc(C)c(C)n2)c1O`, the growth was 96.7% (inactive).

For `O=C(/C=C/c1ccc(Cl)cc1)c1ccc(-n2cc(CN3CCN(c4cc5c(cc4F)c(=O)c(C(=O)O)cn5C4CC4)CC3)nn2)cc1`, the growth is 58.2% (inactive).

`COc1cccc2cc(N(C)c3nc(C)nc4c3CCC4)ccc12`: the growth is 17.2% (inactive).

`O=C(O)CCCN1C(=O)CSC1=S`: the growth is 94.9% (inactive).

As for `Cc1c2cnccc2c(C)c2c1c1cc(C(=O)O)ccc1n2C`, the growth is 0.942% (active).

For `C=C1C(=O)O[C@H]2[C@H]1CC/C(CNC(=O)/C=C/c1cc(OC)c(OC)c(OC)c1)=C\CC[C@@]1(C)O[C@@H]21`, the growth is 28.1% (inactive).

For the molecule `Cc1nc2ccccc2c(/C=C/c2ccc(Br)cc2)c1C(=O)/C=C/c1ccccc1`, the growth was 10.8% (inactive).

Take `CC(=O)O[C@H]1C[C@@]2(C)[C@@H](C[C@@H](O)[C@H]3[C@@]4(C)CC[C@H](N5CCCC5)[C@@H](C)[C@@H]4CC[C@@]32C)/C1=C(\CCC=C(C)C)C(=O)O`: the growth was 98.4% (inactive).

As for `O=C(O)c1cc2ccccc2s1`, the growth was 106% (inactive).

For the molecule `CC(=O)OCCOc1cc(Cl)c(Cl)cc1Cl`, the growth was 102% (inactive).

With `CCN1CCN(c2nc(NNC(=O)c3ccc(OC)cc3)nc(N3CCN(C(c4ccccc4)c4ccccc4)CC3)n2)CC1`, the growth is 45.7% (inactive).

`Cc1cc(=O)oc2cc(Oc3nc(-c4ccccc4)cn4c(-c5ccccc5)cnc34)ccc12`: the growth was 67.6% (inactive).

`CN(Cc1ccccc1)c1nc(Cl)c(C2CC(c3ccc(Cl)cc3)=NN2c2cc(Cl)cc(Cl)c2)s1` (stereo not given): the growth was 106% (inactive).

As to `COC(=O)c1c(C)nc(C)c2c1C(=O)C(Br)=C(NCCCCO)C2=O`, the growth was 61.7% (inactive).

Turning to `COc1cc(/C=C/c2cc(/C=C/c3ccc(O)c(OC)c3)n(C(=O)Nc3ccc(C)cc3C)n2)ccc1O`, the growth was 0.467% (active).

On to `Cc1cc2nc(C(Cl)Cl)nc(-c3ccccc3)n2n1`, for which the growth was 85.6% (inactive).

On to `CN1C(=O)N(C)C2C1NN=c1s/c(=C\c3ccccc3F)c(=O)n12` (stereo not given), for which the growth was 26% (inactive).
